Data taken from PubChem BioAssay (NCATS).
Inconclusive results are not listed. Unmarked numbers belong to inactive results. Calls of active or inactive are those of the source. Calls follow the shape of the dose curve; as a rule, active = well fitted curve in the direction sought with a large enough effect; inconclusive = small, poorly fitted or top-dose-only effect, or another doubt; inactive = no such curve, though single readings can be large; an effect the other way counts as inactive or inconclusive.

Experiments:
[1] = Quantitative High-Throughput drug screen in 47 multiple myeloma cell lines against the NCATS MIPE library collection: KMS12PE_JCRB cell viability assay (AID 1918972); also: nearly all actives have a fitted effect of over 30% in size
Method in brief: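 qHTS of the MIPE 4.0 collection: 500 myeloma cells/well, 48 h drug exposure at 37C in 5% CO2, then CellTiter-Glo for 5 min at room temperature before luminescence reading.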

[2] = Quantitative High-Throughput drug screen in 47 multiple myeloma cell lines against the NCATS MIPE library collection: MMM1_PLB cell viability assay (AID 1918976); also: nearly all actives have a fitted effect of over 35% in size
Method in brief: (§1)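 Viability after 48 h drug exposure was measured as ATP-dependent luminescence. Cells, 500 per well, sat at 37 °C under 5% CO2; DMSO wells set 100%, media-only wells 0%.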

[3] = Quantitative High-Throughput drug screen in 47 multiple myeloma cell lines against the NCATS MIPE library collection: NCIH929_DSMZ cell viability assay (AID 1918978); also: nearly all actives have a fitted effect of over 35% in size
Method in brief: as §1

[4] = Quantitative High-Throughput drug screen in 47 multiple myeloma cell lines against the NCATS MIPE library collection: OCIMY1_PLB cell viability assay (AID 1918979); also: nearly all actives have a fitted effect of over 35% in size
Method in brief: as §1

[5] = Quantitative High-Throughput drug screen in 47 multiple myeloma cell lines against the NCATS MIPE library collection: MM1S_ATCC cell viability assay (AID 1918980); also: nearly all actives have a fitted effect of over 45% in size
Method in brief: as §1

[6] = Quantitative High-Throughput drug screen in 47 multiple myeloma cell lines against the NCATS MIPE library collection: MM1R_ATCC cell viability assay (AID 1918981); also: nearly all actives have a fitted effect of over 35% in size
Method in brief: as §1

[7] = Quantitative High-Throughput drug screen in 47 multiple myeloma cell lines against the NCATS MIPE library collection: LP1_DSMZ cell viability assay (AID 1918982); also: nearly all actives have a fitted effect of over 35% in size
Method in brief: as §1

[8] = Quantitative High-Throughput drug screen in 47 multiple myeloma cell lines against the NCATS MIPE library collection: KMS28PE_JCRB cell viability assay (AID 1918983); also: nearly all actives have a fitted effect of over 35% in size
Method in brief: as §1

[9] = Quantitative High-Throughput drug screen in 47 multiple myeloma cell lines against the NCATS MIPE library collection: L363_DSMZ cell viability assay (AID 1918984); settings: L363 myeloma viability, CellTiter-Glo ATP luminescence, 48 h; viability (% of control): at 45.8 µM (top of the series); also: nearly all actives have a fitted effect of over 40% in size
Method in brief: as §1

[10] = Quantitative High-Throughput drug screen in 47 multiple myeloma cell lines against the NCATS MIPE library collection: KMS20_JCRB cell viability assay (AID 1918973); also: nearly all actives have a fitted effect of over 45% in size
Method in brief: (§2)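 Myeloma cell lines, 500 cells per well, exposed to MIPE 4.0 library compounds for 48 h at 37C, 5% CO2. Viability from ATP by CellTiter-Glo luminescence; normalised to DMSO (100%) and media-only (0%) wells.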

[11] = Quantitative High-Throughput drug screen in 47 multiple myeloma cell lines against the NCATS MIPE library collection: MOLP8_DSMZ cell viability assay (AID 1918977); also: nearly all actives have a fitted effect of over 45% in size
Method in brief: as §1

[12] = Quantitative High-Throughput drug screen in 47 multiple myeloma cell lines against the NCATS MIPE library collection: KMS26_JCRB cell viability assay (AID 1918975); also: nearly all actives have a fitted effect of over 45% in size
Method in brief: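 Inhibition of cell viability is measured here. Each line was plated at 500 cells per well, treated with MIPE 4.0 drugs, kept 48 hours at 37C, then assayed for ATP content by CellTiter-Glo luminescence.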

[13] = Quantitative High-Throughput drug screen in 47 multiple myeloma cell lines against the NCATS MIPE library collection: KMS34_JCRB cell viability assay (AID 1918985); also: nearly all actives have a fitted effect of over 40% in size
Method in brief: as §1

[14] = Quantitative High-Throughput drug screen in 47 multiple myeloma cell lines against the NCATS MIPE library collection: OCIMY7_PLB cell viability assay (AID 1918987); settings: OCI-MY7 myeloma viability, CellTiter-Glo ATP, 48 h; viability (% of DMSO): at 45.8 µM (top of the series); also: nearly all actives have a fitted effect of over 65% in size
Method in brief: as §1

[15] = Quantitative High-Throughput drug screen in 47 multiple myeloma cell lines against the NCATS MIPE library collection: OCIMY5_PLB cell viability assay (AID 1918988); also: nearly all actives have a fitted effect of over 65% in size
Method in brief: as §1

[16] = Quantitative High-Throughput drug screen in 47 multiple myeloma cell lines against the NCATS MIPE library collection: OPM1_PLB cell viability assay (AID 1918989); also: nearly all actives have a fitted effect of over 40% in size
Method in brief: as §1

[17] = Quantitative High-Throughput drug screen in 47 multiple myeloma cell lines against the NCATS MIPE library collection: SKMM1_PLB cell viability assay (AID 1919863); settings: SKMM1 myeloma viability, CellTiter-Glo ATP, 48 h; viability: active compounds read low; also: nearly all actives have a fitted effect of over 35% in size
Method in brief: as §1

[18] = Quantitative High-Throughput drug screen in 47 multiple myeloma cell lines against the NCATS MIPE library collection: U266_ATCC cell viability assay (AID 1919864); also: nearly all actives have a fitted effect of over 35% in size
Method in brief: as §1

[19] = Quantitative High-Throughput drug screen in 47 multiple myeloma cell lines against the NCATS MIPE library collection: KMS21BM_JCRB cell viability assay (AID 1918974); settings: ATP luminescence, 48 h; viability: at 45.8 µM (top of the series)
Method in brief: as §2
Potency is read from the fitted curve at half-maximal effect.

## O=C(O)C1=NC(C(=O)O)CC(C=CN2c3cc(O)c(OC4OC(CO)C(O)C(O)C4O)cc3CC2C(=O)O)=C1 (stereo not drawn)
[1]
  Potency: inactive
[2]
  Potency: 23.5 µM (active)
[3]
  Potency: inactive
[4]
  Potency: inactive
[5]
  Potency: inactive
[6]
  Potency: inactive
[7]
  Potency: inactive
[8]
  Potency: inactive
[9]
  Potency: inactive

## Cn1cnc(-c2cc3nccc(Oc4ccc(NC(=S)NC(=O)Cc5ccccc5)cc4F)c3s2)c1
[10]
  Potency: 13.2 µM (active)
[11]
  Potency: inactive
[4]
  Potency: inactive
[7]
  Potency: 16.6 µM (active)

## CC1(C)CC(=O)c2c(C(F)(F)F)nn(-c3ccc(C(N)=O)c(NC4CCC(O)CC4)c3)c2C1 (stereo not drawn)
[10]
  Potency: 0.0935 µM (active)
[12]
  Potency: 0.0469 µM (active)
[2]
  Potency: 0.372 µM (active)
[3]
  Potency: 0.105 µM (active)
[4]
  Potency: 235 nM (active)
[5]
  Potency: 0.148 µM (active)
[6]
  Potency: 0.118 µM (active)
[13]
  Potency: 105 nM (active)
[14]
  Potency: 66.2 nM (active)
[15]
  Potency: 0.118 µM (active)
[16]
  Potency: 105 nM (active)
[17]
  Potency: 0.187 µM (active)
[18]
  Potency: 0.0935 µM (active)

## CC(C)[C@H](O)C(=O)N[C@@H](C)C(=O)N[C@@H]1C(=O)N(C)CCc2ccccc21
[10]
  Potency: inactive
[12]
  Potency: inactive
[2]
  Potency: 23.5 µM (active)
[3]
  Potency: 16.6 µM (active)
[4]
  Potency: inactive
[6]
  Potency: inactive
[7]
  Potency: inactive
[9]
  Potency: inactive
[13]
  Potency: inactive
[15]
  Potency: inactive
[16]
  Potency: inactive

## CNC(=O)[C@H](Cc1ccccc1)NC(=O)[C@H](CC(C)C)[C@H](CSc1cccs1)C(=O)NO
[10]
  Potency: inactive
[12]
  Potency: inactive
[3]
  Potency: 9.35 µM (active)
[5]
  Potency: 26.4 µM (active)
[8]
  Potency: 6.62 µM (active)
[14]
  Potency: 14800 nM (active)
[16]
  Potency: inactive
[17]
  viability: 98.7%

## CC(=O)Nc1cccc(-n2c(=O)n(C3CC3)c(=O)c3c(Nc4ccc(I)cc4F)n(C)c(=O)c(C)c32)c1
[10]
  Potency: 0.0118 µM (active)
[19]
  Potency: 33.2 nM (active)
[12]
  Potency: inactive
[2]
  Potency: 7.43 µM (active)
[3]
  Potency: 0.0187 µM (active)
[4]
  Potency: 3.3 nM (active)
[7]
  Potency: inactive
[8]
  Potency: 8.33 µM (active)
[13]
  Potency: inactive
[14]
  Potency: 13.2 nM (active)
[15]
  Potency: inactive
[16]
  Potency: 296 nM (active)
[17]
  Potency: 3.72 µM (active)
[18]
  Potency: 1.48 µM (active)

## COc1ccc(-c2cc3nccn3c(Nc3ncccc3C(N)=O)n2)cc1OC
[10]
  Potency: 0.418 µM (active)
[12]
  Potency: 10.5 µM (active)
[2]
  Potency: 10.5 µM (active)
[3]
  Potency: 0.935 µM (active)
[4]
  Potency: inactive
[5]
  Potency: 14.8 µM (active)
[7]
  Potency: 3.32 µM (active)
[8]
  Potency: 5.9 µM (active)
[14]
  Potency: 148 nM (active)
[15]
  Potency: 3.32 µM (active)
[16]
  Potency: 2090 nM (active)
[17]
  viability: 103%
[18]
  Potency: 16.6 µM (active)

## O=C(O)c1nc(=O)[nH]c(=O)[nH]1
[1]
  Potency: inactive
[12]
  Potency: inactive
[5]
  Potency: inactive
[6]
  Potency: inactive
[8]
  Potency: 11.5 µM (active)
[9]
  Potency: inactive
[13]
  Potency: inactive
[14]
  Potency: inactive
[18]
  Potency: inactive

## CC1(C)OC2CC3C4CC(F)C5=CC(=O)C=CC5(C)C4C(O)CC3(C)[C@]2(C(=O)CO)O1 (stereo partly drawn)
[10]
  Potency: inactive
[19]
  Potency: 8.3 nM (active)
[12]
  Potency: inactive
[2]
  Potency: inactive
[3]
  Potency: inactive
[4]
  Potency: inactive
[5]
  Potency: 0.0166 µM (active)
[6]
  Potency: inactive
[7]
  Potency: 0.0023 µM (active)
[8]
  Potency: inactive
[9]
  Potency: 0.132 µM (active)
[13]
  Potency: 20.9 nM (active)
[16]
  Potency: inactive
[17]
  viability: 131%
[18]
  Potency: inactive

## C[C@@H](N)c1ccc(C(=O)Nc2ccnc3[nH]ccc23)cc1
[10]
  Potency: 18.7 µM (active)
[11]
  Potency: 16.6 µM (active)
[5]
  Potency: 18.7 µM (active)
[9]
  Potency: 20.9 µM (active)
[13]
  Potency: 20900 nM (active)
[14]
  Potency: 14800 nM (active)
[15]
  Potency: 23.5 µM (active)
[18]
  Potency: 16.6 µM (active)

## NC(=O)c1nnn(Cc2cc(Cl)c(C(=O)c3ccc(Cl)cc3)c(Cl)c2)c1N
[1]
  Potency: 6.62 µM (active)
[2]
  Potency: 20.9 µM (active)
[4]
  Potency: inactive
[5]
  Potency: 18.7 µM (active)
[6]
  Potency: 18.7 µM (active)
[9]
  Potency: inactive
[15]
  Potency: 26.4 µM (active)
[16]
  Potency: 16600 nM (active)

## COc1cc(Nc2nc3ccccc3nc2NS(=O)(=O)c2ccc(NC(=O)c3ccc(C)c(OC)c3)cc2)cc(OC)c1
[10]
  Potency: 23.5 µM (active)
[12]
  Potency: 11.8 µM (active)
[3]
  Potency: 14.8 µM (active)
[5]
  Potency: 20.9 µM (active)
[15]
  Potency: 4.69 µM (active)
[17]
  Potency: 10.5 µM (active)

## Cc1nc2c([nH]1)CCN(C(=O)c1ccc(NC(=O)c3ccccc3-c3ccccc3)cc1)c1ccccc1-2
[12]
  Potency: inactive
[11]
  Potency: inactive
[5]
  Potency: inactive
[6]
  Potency: inactive
[8]
  Potency: inactive
